A short description of experiment [1]: NCI Yeast Anticancer Drug Screen. Data for the rad50 strain (AID 155).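 Note: 0% = growth of vehicle-only cultures of the same strain.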 The conditions noted are these: S. cerevisiae rad50 strain growth inhibition, stronger effect = higher value. In outline:
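Compounds were tested on a yeast strain with an engineered DNA damage repair alteration; the reported value is growth inhibition normalised to vehicle treatment.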

Experiment [2] can be described thus: NCI Yeast Anticancer Drug Screen. Data for the mec2-1 strain (AID 157). The conditions noted are these: S. cerevisiae mec2-1 strain, stronger effect = higher value. The essentials: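 Test agents were screened against the mec2-1 yeast strain, with defined DNA repair or cell cycle alteration. Growth was scored as inhibition against vehicle-only controls.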
A short description of experiment [3]: NCI Yeast Anticancer Drug Screen. Data for the sgs1 mgt1 strain (AID 161).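 Note: 0% = growth of cultures given vehicle only.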 The conditions noted are these: S. cerevisiae sgs1 mgt1 strain, stronger effect = higher value. In outline:
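Read-out: growth inhibition vs vehicle controls. Cells: mutant yeast strain deficient in DNA damage repair.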

A short description of experiment [4]: NCI Yeast Anticancer Drug Screen. Data for the cln2 rad14 strain (AID 165).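 Note: 0% = growth equal to vehicle treated cultures.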 The following applies: S. cerevisiae cln2 rad14 strain, stronger effect = higher value. In outline:
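Growth of compound-exposed yeast (cln2 rad14 genotype) measured and expressed as inhibition relative to vehicle.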

Experiment [5] in a line: NCI Yeast Anticancer Drug Screen. Data for the bub3 strain (AID 167). The conditions noted are these: S. cerevisiae bub3 mutant strain, stronger effect = higher value. The essentials: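 Growth of a checkpoint-deficient yeast mutant is measured after compound exposure. Values represent inhibition relative to vehicle.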
A short description of experiment [6]: NCI Yeast Anticancer Drug Screen. Data for the mlh1 rad18 strain (AID 175). The following applies: S. cerevisiae mlh1 rad18 strain growth inhibition, stronger effect = higher value. In outline:
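In this whole-cell yeast screen, a strain with altered DNA damage repair is challenged with compound, and its growth is measured against matched vehicle-treated controls.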

Where [7] appears, read: at 5.0 µM (retest, dose inferred, filed as 0.5).
Setting [8] is: at 50.0 µM (retest, dose inferred, filed as 5.0).

Growth inhibition data for ten molecules are collected here from PubChem BioAssay (NCI).

About 79,000 compounds went through this panel and 15% of them were active in at least one assay; those are over-represented in the sample as a whole. Unmarked numbers belong to inactive results. Activity calls are given as the source filed them. Cut-off read from the data, not from the text of the source: active = growth inhibition above about 70%; inactive = the rest.

`Cc1cc(C)c(N2C(=O)C=CC2=O)c(C)c1`: the growth inhibition is 98% (active) in experiment [1] (setting [7]); 98% (active) in experiment [1] (setting [8]); 99.7% (active) in experiment [1] (at 50.0 µM); 99% (active) in experiment [2] (setting [7]); 99% (active) in experiment [2] (setting [8]); 99.7% (active) in experiment [2] (at 50.0 µM). The growth inhibition was 99% (active) in experiment [3] (setting [7]); 98% (active) in experiment [3] (setting [8]); 99.3% (active) in experiment [3] (at 50.0 µM); 99% (active) in experiment [4] (setting [7]); 98% (active) in experiment [4] (setting [8]); 99.2% (active) in experiment [4] (at 50.0 µM). The growth inhibition in experiment [5] (setting [7]) is 99% (active); in experiment [5] (setting [8]) it was 98% (active); in experiment [5] (at 50.0 µM), 99.5% (active); in experiment [6] (setting [7]), 98% (active); in experiment [6] (setting [8]), 98% (active); in experiment [6] (at 50.0 µM), 99.3% (active).
`[N-]=[N+]=CC(=O)C1(c2ccccc2)OC1c1ccccc1` (stereo not given): the growth inhibition in experiment [1] (setting [7]) is -20%; in experiment [1] (setting [8]), 1%; in experiment [1] (at 50.0 µM) it was 23.6%; in experiment [2] (setting [7]), 7%; in experiment [2] (setting [8]), 10%; in experiment [2] (at 50.0 µM), 2.55%. Moreover, the growth inhibition is -16% in experiment [3] (setting [7]); -4% in experiment [3] (setting [8]); 55.5% in experiment [3] (at 50.0 µM); -21% in experiment [4] (setting [7]); -18% in experiment [4] (setting [8]); 32.5% in experiment [4] (at 50.0 µM). The growth inhibition in experiment [5] (setting [7]) was -43%; in experiment [5] (setting [8]), -6%; in experiment [5] (at 50.0 µM) it was -7.55%; in experiment [6] (setting [7]), -32%; in experiment [6] (setting [8]), -33%; in experiment [6] (at 50.0 µM), 82.8% (active).
Turning to `CCN1CCC(O)(/C=C/c2ccc(Cl)c(Cl)c2)C(C(=O)/C=C/c2ccc(Cl)c(Cl)c2)C1` (stereo not given), the growth inhibition is 99% (active) in experiment [1] (setting [7]); 99% (active) in experiment [1] (setting [8]); 99% (active) in experiment [1] (at 50.0 µM); 99% (active) in experiment [2] (setting [7]); 100% (active) in experiment [2] (setting [8]); 99.4% (active) in experiment [2] (at 50.0 µM). In addition, the growth inhibition was 99% (active) in experiment [3] (setting [7]); 100% (active) in experiment [3] (setting [8]); 99.5% (active) in experiment [3] (at 50.0 µM); 99% (active) in experiment [4] (setting [7]); 99% (active) in experiment [4] (setting [8]); 97.8% (active) in experiment [4] (at 50.0 µM). Moreover, the growth inhibition in experiment [5] (setting [7]) is 99% (active); in experiment [5] (setting [8]) it was 99% (active); in experiment [5] (at 50.0 µM), 99% (active); in experiment [6] (setting [7]), 99% (active); in experiment [6] (setting [8]), 97% (active); in experiment [6] (at 50.0 µM) it was 98.9% (active).
With `c1nc(N2CCOCC2)c2[nH]cnc2n1`, the growth inhibition is 5% in experiment [1] (setting [7]); -5% in experiment [1] (setting [8]); 22.1% in experiment [1] (at 50.0 µM); -1% in experiment [2] (setting [7]); -7% in experiment [2] (setting [8]); 8.05% in experiment [2] (at 50.0 µM). Further, the growth inhibition in experiment [3] (setting [7]) was 0%; in experiment [3] (setting [8]) it was 4%; in experiment [3] (at 50.0 µM) it was 12.2%; in experiment [4] (setting [7]) it was -1%; in experiment [4] (setting [8]), -13%; in experiment [4] (at 50.0 µM), 36.5%. Also, the growth inhibition in experiment [5] (setting [7]) was -2%; in experiment [5] (setting [8]), 8%; in experiment [5] (at 50.0 µM), -5.75%; in experiment [6] (setting [7]), 5%; in experiment [6] (setting [8]), 5%; in experiment [6] (at 50.0 µM) it was 17.4%.
`Clc1ccccc1/C=C/c1nccc2ccccc12`: the growth inhibition is 15% in experiment [1] (setting [7]); 98% (active) in experiment [1] (setting [8]); 94.1% (active) in experiment [1] (at 50.0 µM); -1% in experiment [2] (setting [7]); 99% (active) in experiment [2] (setting [8]); 60.2% in experiment [2] (at 50.0 µM). Further, the growth inhibition was 18% in experiment [3] (setting [7]); 98% (active) in experiment [3] (setting [8]); 72.3% (active) in experiment [3] (at 50.0 µM); 15% in experiment [4] (setting [7]); 98% (active) in experiment [4] (setting [8]); 15.1% in experiment [4] (at 50.0 µM). The growth inhibition is 64% in experiment [5] (setting [7]); 99% (active) in experiment [5] (setting [8]); 88.5% (active) in experiment [5] (at 50.0 µM); 1% in experiment [6] (setting [7]); 98% (active) in experiment [6] (setting [8]); 94.2% (active) in experiment [6] (at 50.0 µM).
Take `COc1ccc(C(c2ccc(OC)cc2)c2ccccc2C(=O)O)cc1`: the growth inhibition is -5% in experiment [1] (setting [7]); 64% in experiment [1] (setting [8]); 37.8% in experiment [1] (at 50.0 µM); -14% in experiment [2] (setting [7]); 31% in experiment [2] (setting [8]); 27.1% in experiment [2] (at 50.0 µM). The growth inhibition was 16% in experiment [3] (setting [7]); 48% in experiment [3] (setting [8]); 35.1% in experiment [3] (at 50.0 µM); 18% in experiment [4] (setting [7]); 39% in experiment [4] (setting [8]); 35.9% in experiment [4] (at 50.0 µM). Besides, the growth inhibition in experiment [5] (setting [7]) is 20%; in experiment [5] (setting [8]), 56%; in experiment [5] (at 50.0 µM), 18.1%; in experiment [6] (setting [7]), 41%; in experiment [6] (setting [8]), 73% (active); in experiment [6] (at 50.0 µM), 54.9%.
On to `O=C(N=Nc1c(O)[nH]c2ccccc12)C(O)(c1ccccc1)c1ccccc1`, for which the growth inhibition in experiment [1] (setting [7]) was 18%; in experiment [1] (setting [8]), 32%; in experiment [1] (at 50.0 µM), -6.25%; in experiment [2] (setting [7]) it was 19%; in experiment [2] (setting [8]), 32%; in experiment [2] (at 50.0 µM), -8.75%. Besides, the growth inhibition in experiment [3] (setting [7]) was 21%; in experiment [3] (setting [8]) it was 82% (active); in experiment [3] (at 50.0 µM), 80.7% (active); in experiment [4] (setting [7]), 26%; in experiment [4] (setting [8]) it was 27%; in experiment [4] (at 50.0 µM) it was 35.5%. Further, the growth inhibition in experiment [5] (setting [7]) is 12%; in experiment [5] (setting [8]), 38%; in experiment [5] (at 50.0 µM), 25.9%; in experiment [6] (setting [7]), 29%; in experiment [6] (setting [8]) it was 38%; in experiment [6] (at 50.0 µM) it was 29.1%.
With `NNC(=O)c1ccc(N)cc1O`, the growth inhibition in experiment [1] (setting [7]) is -1%; in experiment [1] (setting [8]), -5%; in experiment [1] (at 50.0 µM), -13.6%; in experiment [2] (setting [7]), -3%; in experiment [2] (setting [8]), -1%; in experiment [2] (at 50.0 µM), -13.8%. The growth inhibition in experiment [3] (setting [7]) was -2%; in experiment [3] (setting [8]), -3%; in experiment [3] (at 50.0 µM), -29.2%; in experiment [4] (setting [7]), -2%; in experiment [4] (setting [8]) it was -11%; in experiment [4] (at 50.0 µM) it was 75.1% (active). Further, the growth inhibition in experiment [5] (setting [7]) is -1%; in experiment [5] (setting [8]), -1%; in experiment [5] (at 50.0 µM) it was -3.65%; in experiment [6] (setting [7]), 0%; in experiment [6] (setting [8]) it was -4%; in experiment [6] (at 50.0 µM), 1.8%.
As to `CCCCC(CC)CCC(C)OC(=O)C(O)c1ccccc1` (stereo not given), the growth inhibition was -1% in experiment [1] (setting [7]); 86% (active) in experiment [1] (setting [8]); 61.8% in experiment [1] (at 50.0 µM); -6% in experiment [2] (setting [7]); 87% (active) in experiment [2] (setting [8]); 86.7% (active) in experiment [2] (at 50.0 µM). The growth inhibition was -4% in experiment [3] (setting [7]); 85% (active) in experiment [3] (setting [8]); 83% (active) in experiment [3] (at 50.0 µM); 1% in experiment [4] (setting [7]); 82% (active) in experiment [4] (setting [8]); 32.5% in experiment [4] (at 50.0 µM). In addition, the growth inhibition in experiment [5] (setting [7]) was 1%; in experiment [5] (setting [8]) it was 88% (active); in experiment [5] (at 50.0 µM), 75.5% (active); in experiment [6] (setting [7]), -4%; in experiment [6] (setting [8]), 90% (active); in experiment [6] (at 50.0 µM), 87.8% (active).
For `CN(C)CCC(=O)N1C/C(=C\c2ccc(Cl)c(Cl)c2)C(=O)/C(=C/c2ccc(Cl)c(Cl)c2)C1`, the growth inhibition in experiment [1] (setting [7]) is 98% (active); in experiment [1] (setting [8]), 97% (active); in experiment [1] (at 50.0 µM), 91.7% (active); in experiment [2] (setting [7]), 99% (active); in experiment [2] (setting [8]), 98% (active); in experiment [2] (at 50.0 µM), 89.8% (active). Also, the growth inhibition in experiment [3] (setting [7]) is 99% (active); in experiment [3] (setting [8]), 97% (active); in experiment [3] (at 50.0 µM) it was 88.2% (active); in experiment [4] (setting [7]) it was 98% (active); in experiment [4] (setting [8]), 98% (active); in experiment [4] (at 50.0 µM), 90% (active). Moreover, the growth inhibition in experiment [5] (setting [7]) was 99% (active); in experiment [5] (setting [8]), 98% (active); in experiment [5] (at 50.0 µM), 91.3% (active); in experiment [6] (setting [7]), 99% (active); in experiment [6] (setting [8]), 97% (active); in experiment [6] (at 50.0 µM), 88.9% (active).
